Compounds with a hit are over-represented: about 15% of the library has one in this group of screens.
HCV inhibitor: qHTS Assay for Inhibitors of Hepatitis C Virus (HCV) | Huh7.5.1 HCVcc-Cre infection, luciferase reporter, 44 h | actives 3.4% (n = 340,000) | Potency, µM (doses to about 41.8 µM), actives largely listed as inhibitors
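Whole-lifecycle infectious HCVcc-Cre system; cells 1,000/well, compound then virus (~0.5 moi) added 4 h after plating, 44 h culture. Luciferase read 15 sec following 15 min substrate incubation, room temp.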
Pf growth 96h: Primary qHTS for delayed death inhibitors of the malarial parasite plastid, 96 hour incubation. P. falciparum luciferase reporter growth, 96 h. Potency, µM (doses to about 28.7 µM), hits mostly inhibitors. actives 6.9% (n = 320,000). AID 504834, 2011
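Two parasite generations (96 h, 37 C, 5% CO2) of compound exposure in infected erythrocytes (0.05% parasitemia, 2% hematocrit). Luciferase-reporter P. falciparum; decreased luminescence indicates inhibited growth, aimed at apicoplast-acting delayed death.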
Sm TGR block: qHTS Assay for the Inhibitors of Schistosoma Mansoni Peroxiredoxins. Schistosoma mansoni thioredoxin glutathione reductase (TGR), Q962Y6. purified TGR, DTNB reduction, TNB absorbance 405 nm. Potency, µM (top dose mostly 114 µM), usual class: inhibitors. actives 3% (n = 360,000); also: nearly all actives have a fitted effect of over 60% in size
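Kinetic colorimetric format: TGR-catalysed, NADPH-driven DTNB reduction monitored via TNB absorbance. Enzyme dispensed at 20 nM; compound exposure 15 min at room temperature before reaction start.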
SARS PLP yeast: qHTS of Yeast-based Assay for SARS-CoV PLP. AID 485353, 2010. actives 0.19% (n = 330,000). Potency, µM (series often up to 32.9 µM), hits mostly activators. S. cerevisiae expressing SARS-CoV PLpro, growth rescue; calls by dose curve; also: nearly all actives have a fitted effect of over 55% in size
HCMV inh: qHTS Assay for inhibitors of the human cytomegalovirus (HCMV); HFF cells, HCMV-luciferase reporter, 72 h; active compounds read low; AID 1259415, 2018; actives 4.5% (n = 410,000); activity change, negative = inhibition, % at 57.5 µM; in the data active = activity change below about -60%; inconclusive = no clear call, values can overlap the other calls; inactive = above about -39%
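Luciferase read-out from HCMV-luciferase-infected HFFs (MOI 1 PFU/cell) 72 h post infection at 37C; compounds added after 16 h cell attachment; activity normalized between buffer-only basal and Salinomycin (10uM) inhibitor controls.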
Pf growth 48h: Primary qHTS for delayed death inhibitors of the malarial parasite plastid, 48 hour incubation. P. falciparum luciferase growth in erythrocytes, 48 h. Potency, µM (doses to about 28.7 µM), hits mostly inhibitors. actives 5.9% (n = 310,000). AID 504832, 2011
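A one-generation exposure of luciferase-tagged malaria parasites in RPMI 1640/Albumax erythrocyte culture, 37 C and 5% CO2. Inhibition is inferred from decreased luminescence after adding detection reagent.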
A number is an active result; [ ] = another dose, or the depositor's remark. Unless noted, calls follow the shape of the dose curve; as a rule, active = well fitted curve in the direction sought with a large enough effect; inconclusive = small, poorly fitted or top-dose-only effect, or another doubt; inactive = no such curve, though single readings can be large; an effect the other way counts as inactive or inconclusive.

For CCCOC(=O)c1ccc(NC(=O)COC(=O)C2CCN(c3ccc(C(F)(F)F)cn3)CC2)cc1 the results were HCV inhibitor inactive and HCMV inh inactive.
Screening COc1cc(-c2[nH]ncc2CN2CCSCC2)cc(OC)c1OC returned HCV inhibitor inconclusive, Pf growth 96h inconclusive, Sm TGR block inactive, SARS PLP yeast inactive, HCMV inh inactive and Pf growth 48h inconclusive.
`Cc1c(C#N)c(N)nc(Cl)c1C#N` gave HCV inhibitor inactive, Pf growth 96h inactive, Sm TGR block 35.5µM, SARS PLP yeast inactive, HCMV inh inactive and Pf growth 48h inconclusive.
For O=C(N/N=C/c1cccc(F)c1)c1c(O)c2ccccc2[nH]c1=O the results were HCV inhibitor 13µM, Pf growth 96h inactive, Sm TGR block inactive, SARS PLP yeast inactive, HCMV inh inactive and Pf growth 48h inactive.
CC(C)c1cccc(C2=CC(=O)C[C@H](c3ccc(F)cc3)C2)c1 was read as HCV inhibitor inactive, Pf growth 96h 2.3µM, Sm TGR block inactive, SARS PLP yeast inactive, HCMV inh inconclusive and Pf growth 48h 1.7µM.
For COc1ccc([C@H]2CC(=O)C=C(/C=C/c3ccccc3)C2)cc1OC the results were HCV inhibitor inactive, Pf growth 96h inconclusive, Sm TGR block inactive, SARS PLP yeast inactive, HCMV inh inactive and Pf growth 48h inconclusive.
Screening CCOC(=O)c1c(C)[nH]c(C)c1S(=O)(=O)N(C)CC(=O)NCc1ccc(Cl)cc1 returned Sm TGR block inactive and HCMV inh inactive.
`COc1ccc(CNC(=O)C2CC(c3ccc(OC)cc3)=NO2)cc1` (stereo unspecified) gave Sm TGR block inactive, SARS PLP yeast inactive, HCMV inh inactive and Pf growth 48h inactive.
Screening O=C(NC(=S)N1CCN(c2ccc(F)cc2)CC1)c1ccccc1 returned HCMV inh inactive.
For CC(C)c1ccc(OCC(=O)NNC(=O)c2cnccn2)cc1 the results were HCV inhibitor inactive, Pf growth 96h 10µM, Sm TGR block inactive, SARS PLP yeast inactive, HCMV inh inactive and Pf growth 48h inconclusive.
`CCOC(=O)N1CCc2c(sc(NCc3ccc(OCC)cc3)c2C(=O)Nc2ccc(OC)cc2OC)C1` gave Sm TGR block inactive and HCMV inh -80.
For COc1cc2c(cc1OC)[C@@H]1N(C)c3ccccc3[C@@]13CCN[C@H]3C2 the results were HCMV inh inactive.
O=C1CCCN1c1ccc(S(=O)(=O)Nc2ccc3c(c2)OCCO3)cc1 was read as HCV inhibitor inconclusive, Pf growth 96h inactive, Sm TGR block inactive, SARS PLP yeast inactive, HCMV inh -81 and Pf growth 48h inconclusive.
For CNC(=O)c1c(NC(=O)c2cc(=O)c3cc(C)c(C)cc3o2)sc2c1CCCC2 the results were Sm TGR block inactive and HCMV inh inactive.
CCOc1ccc(C2OC34CCCCC3C(C#N)(C#N)C2(C#N)C(=N)O4)cc1OC (stereo unspecified) was read as HCV inhibitor inactive, Sm TGR block 50µM, SARS PLP yeast inactive and Pf growth 48h inactive.
`CCOC(=O)c1sc(=S)n(-c2ccccc2)c1NC(C)=O` gave HCV inhibitor inactive, Pf growth 96h inactive, Sm TGR block 45µM, SARS PLP yeast inactive, HCMV inh inactive and Pf growth 48h inactive.

High-throughput results from PubChem BioAssay.
